Test results published in PubChem BioAssay (NCATS).
Inconclusive results are not listed. Calls of active or inactive are those of the source. Unless noted, calls follow the shape of the dose curve; as a rule, active = well fitted curve in either direction with a large enough effect (not every such curve was filed as active); inconclusive = small, poorly fitted or top-dose-only effect, or another doubt; inactive = flat fitted curve, though single readings scatter.

tested on: not listed separately; assay: Stat Signaling Pathway (AID 446); details: ME-180 (cervical carcinoma) SIE beta-lactamase reporter, IL-6 stimulated, 5 h; at 17.2 µM (top of the series) unless noted;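 also: ME-180 cervical cancer cells given 40 pM IL-6 alongside compound; SIE-controlled beta-lactamase reporter measured as 460/530 nm FRET emission ratio; % is scaled to controls: 0 for no effect and ±100 for the full control effect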
Outline: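 Compound effects on IL-6-induced STAT reporter activity were measured in ME-180 cells. After overnight culture, cells were co-treated with 40 pM IL-6 for 5 hrs before beta-lactamase substrate loading at room temperature.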

activity, negative = inhibition, inactive:
CCCOc1ccc(-c2nnc(N)s2)cc1 5.95%
CC(C)OC(=O)c1sc2nc3c(cc2c1N)C(=O)CCC3 -1.01%
Cc1cc(C)n(C(=O)CNC(=O)c2cccs2)n1 4.05%
CCCCCCOC(=O)CCn1[nH]c(=O)c2ccccc2c1=O -5.61%
Cc1ccc(-c2nnc(OCCN3CCOCC3)c3ccccc23)cc1 -1.56%
Oc1ccc2ccccc2c1/C=N/n1cnnc1 -0.766%
NC(=O)C1CCN(CCC(=O)Nc2ccc(Br)cc2)CC1 5.95%
COc1ccc(/C(O)=C2\C(=O)C(=O)N(CCN3CCOCC3)C2c2ccccc2OC)cc1 (stereo not given) -2.59%
CCCCNC(=O)N1CCOCCOCCN(C(=O)NCCCC)CCOCC1 5.68%
CN(C)CC(O)COc1cccc(OCC(O)CN(C)C)c1 (stereo not given) 3.74%
CN(C)CCCn1c(NC(=O)C2CCCCC2)nc2ccccc21 6.97%
Cc1cc(NC(CC(C)C)C(=O)O)nc(Cc2ccccc2)n1 (stereo not given) 5.49%
CCCC(=O)Nn1cnc2c(c1=O)C1(CCCC1)Cc1ccccc1-2 -0.176%
O=C(O)C(Cc1c[nH]c2ccccc12)NS(=O)(=O)c1cccc2nsnc12 (stereo not given) 6.46%
O=C(c1cccc2ccccc12)N1CCC(N2CCN(c3ccccc3)CC2)CC1 -1.11%
CCOc1ccc(S(=O)(=O)N(C)C)cc1-c1nc2c(C(C)(C)C)nn(C)c2c(=O)[nH]1 -17.2%
CCOC(=O)CC(=O)CSc1nc2c(cc1C#N)CCCCC2 -7.32%
Cc1ccc(C(=O)C2C(c3cccs3)NC(=O)NC2(O)C(F)(F)F)cc1 (stereo not given) 0.646%
COCCNc1nc2c(c(=O)n(C)c(=O)n2C)n1Cc1cccc(C(F)(F)F)c1 226%
c1ccc(CN2CCN(c3nc(-c4ccccn4)nc4ccccc34)CC2)cc1 6.73%
CCOC(=O)C(C)c1nc2ccccc2[nH]c1=O (stereo not given) 4.12%
CC1(C)Cc2c(c(-c3ccccc3)[nH]c(=O)c2C#N)CS1 -8.62%
CCN(CC)CCNC(=O)c1c(C)oc2cc(Br)c(OC)cc12 -1.1%
OCCCc1nc2ccccc2n1CCc1ccccc1 -0.378%
Oc1ccccc1-c1nc(NCCN2CCOCC2)c2ccccc2n1 -12.5%
CC(NC(=O)CSc1nnc(COc2ccccc2)o1)c1ccccc1 (stereo not given) 2.03%
Cc1[nH]nc2cn[nH]c12 4.46%
C[N+](C)(C)CCOP(=O)([O-])OC[C@H](O)CO -1.98%
CCOC(=O)C1=C(N)N2C(=O)CSC2=C(C(=O)OC)C1 -25.6%
N/C(CCN1CCOCC1)=N/O -0.113%
Cn1c(=O)c2c(nc(N3CCC(C(N)=O)CC3)n2CCSc2nc3ccccc3s2)n(C)c1=O 1.48%
CC(=O)N1CCC2(CC1)C(C#N)=C(N)Oc1n[nH]c(C(F)(F)F)c12 5.71%
Cc1ccc(-n2nc3cc(Cl)c(NC(=O)c4ccco4)cc3n2)cc1 -1.11%
O=C1C(=O)N(Cc2cccnc2)C(c2ccccn2)/C1=C(/O)c1ccc(Br)cc1 (stereo not given) -10.5%
COc1ccc2c(c1)nc(N)n2Cc1ccccc1 -3.55%
O=C(O)c1ccc(C2CCCCC2)cn1 15.1%
CCSc1nnc(NC(NC(=O)c2ccco2)(C(F)(F)F)C(F)(F)F)s1 3.98%
c1ccc2c(c1)[nH]c1c(N3CCSCC3)ncnc12 -18.7%
CC(C)Oc1ccc(/C(O)=C2/C(=O)C(=O)N(CCN3CCOCC3)C2c2ccccc2)cc1 (stereo not given) -0.677%
COC(=O)C(NC(C)=O)(Nc1nc2ccc(S(C)(=O)=O)cc2s1)C(F)(F)F (stereo not given) -5.35%

biological target: Glucocorticoid receptor (Homo sapiens) (UniProt P04150); assay: GR-GFP Redistribution (AID 450;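 active = compounds whose dose series gives a full or clear partial fitted curve of increased nuclear translocation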; also: potency is read from the fitted curve at half-maximal effect); details: U2OS GR-GFP nuclear translocation, laser cytometry, 2 h; series mostly up to 20.6 µM
Sequence (P04150 whole entry, looked up): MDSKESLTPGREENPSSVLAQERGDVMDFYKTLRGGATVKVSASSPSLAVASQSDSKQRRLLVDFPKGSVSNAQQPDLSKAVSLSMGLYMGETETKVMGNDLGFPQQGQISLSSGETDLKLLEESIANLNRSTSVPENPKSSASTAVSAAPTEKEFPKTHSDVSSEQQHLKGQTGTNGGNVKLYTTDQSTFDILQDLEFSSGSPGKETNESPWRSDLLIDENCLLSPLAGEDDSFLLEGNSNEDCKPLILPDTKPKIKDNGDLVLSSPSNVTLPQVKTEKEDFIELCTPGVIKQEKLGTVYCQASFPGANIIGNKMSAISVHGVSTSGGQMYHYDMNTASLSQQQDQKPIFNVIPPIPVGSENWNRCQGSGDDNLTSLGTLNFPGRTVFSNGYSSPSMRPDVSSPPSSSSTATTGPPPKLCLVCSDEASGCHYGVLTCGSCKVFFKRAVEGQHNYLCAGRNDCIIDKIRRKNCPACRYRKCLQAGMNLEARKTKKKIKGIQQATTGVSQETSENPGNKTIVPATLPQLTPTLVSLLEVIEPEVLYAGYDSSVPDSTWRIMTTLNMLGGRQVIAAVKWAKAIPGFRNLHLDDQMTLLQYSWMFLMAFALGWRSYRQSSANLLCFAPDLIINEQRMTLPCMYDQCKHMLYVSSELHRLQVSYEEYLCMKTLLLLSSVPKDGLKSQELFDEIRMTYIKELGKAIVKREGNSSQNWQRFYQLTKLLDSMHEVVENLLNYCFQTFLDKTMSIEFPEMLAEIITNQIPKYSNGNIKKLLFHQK

Potency, inactive:
CCCOc1ccc(-c2nnc(N)s2)cc1 > 20.6 µM
CC(C)OC(=O)c1sc2nc3c(cc2c1N)C(=O)CCC3 > 20.6 µM
Cc1cc(C)n(C(=O)CNC(=O)c2cccs2)n1 > 20.6 µM
CCCCCCOC(=O)CCn1[nH]c(=O)c2ccccc2c1=O > 20.6 µM
Cc1ccc(-c2nnc(OCCN3CCOCC3)c3ccccc23)cc1 > 20.6 µM
Oc1ccc2ccccc2c1/C=N/n1cnnc1 > 20.6 µM
NC(=O)C1CCN(CCC(=O)Nc2ccc(Br)cc2)CC1 > 20.6 µM
COc1ccc(/C(O)=C2\C(=O)C(=O)N(CCN3CCOCC3)C2c2ccccc2OC)cc1 (stereo not given) > 20.6 µM
CCCCNC(=O)N1CCOCCOCCN(C(=O)NCCCC)CCOCC1 > 20.6 µM
CN(C)CC(O)COc1cccc(OCC(O)CN(C)C)c1 (stereo not given) > 20.6 µM
CN(C)CCCn1c(NC(=O)C2CCCCC2)nc2ccccc21 > 20.6 µM
Cc1cc(NC(CC(C)C)C(=O)O)nc(Cc2ccccc2)n1 (stereo not given) > 20.6 µM
CCCC(=O)Nn1cnc2c(c1=O)C1(CCCC1)Cc1ccccc1-2 > 20.6 µM
O=C(O)C(Cc1c[nH]c2ccccc12)NS(=O)(=O)c1cccc2nsnc12 (stereo not given) > 20.6 µM
O=C(c1cccc2ccccc12)N1CCC(N2CCN(c3ccccc3)CC2)CC1 > 20.6 µM
CCOc1ccc(S(=O)(=O)N(C)C)cc1-c1nc2c(C(C)(C)C)nn(C)c2c(=O)[nH]1 > 20.6 µM
CCOC(=O)CC(=O)CSc1nc2c(cc1C#N)CCCCC2 > 20.6 µM
Cc1ccc(C(=O)C2C(c3cccs3)NC(=O)NC2(O)C(F)(F)F)cc1 (stereo not given) > 20.6 µM
COCCNc1nc2c(c(=O)n(C)c(=O)n2C)n1Cc1cccc(C(F)(F)F)c1 > 20.6 µM
c1ccc(CN2CCN(c3nc(-c4ccccn4)nc4ccccc34)CC2)cc1 > 20.6 µM
CCOC(=O)C(C)c1nc2ccccc2[nH]c1=O (stereo not given) > 20.6 µM
CC1(C)Cc2c(c(-c3ccccc3)[nH]c(=O)c2C#N)CS1 > 20.6 µM
CCN(CC)CCNC(=O)c1c(C)oc2cc(Br)c(OC)cc12 > 20.6 µM
OCCCc1nc2ccccc2n1CCc1ccccc1 > 20.6 µM
Oc1ccccc1-c1nc(NCCN2CCOCC2)c2ccccc2n1 > 20.6 µM
CC(NC(=O)CSc1nnc(COc2ccccc2)o1)c1ccccc1 (stereo not given) > 20.6 µM
Cc1[nH]nc2cn[nH]c12 > 20.6 µM
C[N+](C)(C)CCOP(=O)([O-])OC[C@H](O)CO > 20.6 µM
CCOC(=O)C1=C(N)N2C(=O)CSC2=C(C(=O)OC)C1 > 20.6 µM
N/C(CCN1CCOCC1)=N/O > 20.6 µM
Cn1c(=O)c2c(nc(N3CCC(C(N)=O)CC3)n2CCSc2nc3ccccc3s2)n(C)c1=O > 20.6 µM
CC(=O)N1CCC2(CC1)C(C#N)=C(N)Oc1n[nH]c(C(F)(F)F)c12 > 20.6 µM
Cc1ccc(-n2nc3cc(Cl)c(NC(=O)c4ccco4)cc3n2)cc1 > 20.6 µM
O=C1C(=O)N(Cc2cccnc2)C(c2ccccn2)/C1=C(/O)c1ccc(Br)cc1 (stereo not given) > 20.6 µM
COc1ccc2c(c1)nc(N)n2Cc1ccccc1 > 20.6 µM
O=C(O)c1ccc(C2CCCCC2)cn1 > 20.6 µM
CCSc1nnc(NC(NC(=O)c2ccco2)(C(F)(F)F)C(F)(F)F)s1 > 20.6 µM
c1ccc2c(c1)[nH]c1c(N3CCSCC3)ncnc12 > 20.6 µM
CC(C)Oc1ccc(/C(O)=C2/C(=O)C(=O)N(CCN3CCOCC3)C2c2ccccc2)cc1 (stereo not given) > 20.6 µM
COC(=O)C(NC(C)=O)(Nc1nc2ccc(S(C)(=O)=O)cc2s1)C(F)(F)F (stereo not given) > 20.6 µM
